In PubChem BioAssay one finds composite z-score and z-score data, which are given here for 14 compounds.

Active and inactive are the calls of the source. Unless noted, the rule behind the calls is not given here.

The subject of experiment [1] is Wnt5a (protein binding on small-molecule microarray). The experiment is described as follows: small molecules binding Wnt5a protein – biophysical, small-molecule microarray, 635/667 nm fluorescence, primary screen (AID 1142).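 Note: fluorescence read at 667 nm with signal to noise per printed feature.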 Conditions: 635 nm fluorescence, higher = more signal.
Experiment [2] can be described thus: ATP-based viability of Huh7 replicon cells – cell-based, CellTiter-Glo luminescence, basal, 48 h, cytotoxicity control for HCV replication inhibitor project, primary screen (AID 1143).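 Note: Huh7 hepatoma cells carrying a hepatitis C replication reporter with no stimulus; test concentration not given here.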 Conditions: higher = more signal, called active from +8 up or from −8 down. (A replicon is a self-replicating genome or part of one, used to study replication in cells.)
The nature of experiment [3]: Pseudomonas biofilm growth suppression – PAO1 strain, BacTiter-Glo luminescence, LB-PBS, primary screen (AID 1144). The following applies: P. aeruginosa PAO1 biofilm, 12 h, higher = more signal.
Experiment [4] in a line: basal CRE-LacZ reporter activity in PC12 – cell-based, unstimulated, primary screen (AID 1145). Conditions: no forskolin, luminescence, 4.5 h, higher = more signal, called active from +8 up or from −8 down.
The nature of experiment [5]: forskolin-driven CRE-LacZ activity in PC12 – cell-based, CRE-LacZ reporter, forskolin-stimulated, primary screen (AID 1146).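 Note: PC12 cells with 6xCRE LacZ reporter stimulated by forskolin 10 µM; beta-galactosidase reporter signal reflecting CREB driven transcription.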 The following applies: luminescence, 4.5 h, higher = more signal, called active from +8 up or from −8 down.
The target in experiment [6] is Streptavidin (Streptomyces avidinii) (UniProt P22629). The experiment is described as follows: compounds binding control protein streptavidin – biophysical, small-molecule microarray, 635/667 nm fluorescence, artefact control for SMM compound annotation, primary screen (AID 1147).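 Note: signal reflects streptavidin binding to arrayed compounds as a control protein.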 Conditions: higher = more signal.
Streptavidin (Streptomyces avidinii), sequence (P22629 whole entry, looked up): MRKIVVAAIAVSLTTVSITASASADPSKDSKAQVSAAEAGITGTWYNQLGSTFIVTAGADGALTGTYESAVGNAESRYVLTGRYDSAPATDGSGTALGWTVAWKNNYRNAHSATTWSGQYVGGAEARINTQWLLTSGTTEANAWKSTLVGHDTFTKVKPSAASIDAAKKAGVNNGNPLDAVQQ
Experiment [7] in a line: probe aInhba binding on compound microarray – biochemical, small-molecule microarray, 635/667 nm fluorescence, primary screen (AID 1148).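 Note: score merges 667nm spot fluorescence with signal-to-noise for antibody binding to printed compounds.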 The following applies: higher = more signal.
The target of experiment [8] is Torsin-1A (Homo sapiens) (UniProt O14656). The experiment is described as follows: TOR1A wild-type binding on microarray – cell lysate, small-molecule microarray, lysate, 635/667 nm, primary screen (AID 1149). The following applies: COS7 hTOR1A-WT lysate, 635 nm fluorescence, higher = more signal.
Torsin-1A (Homo sapiens), sequence (O14656 whole entry, looked up): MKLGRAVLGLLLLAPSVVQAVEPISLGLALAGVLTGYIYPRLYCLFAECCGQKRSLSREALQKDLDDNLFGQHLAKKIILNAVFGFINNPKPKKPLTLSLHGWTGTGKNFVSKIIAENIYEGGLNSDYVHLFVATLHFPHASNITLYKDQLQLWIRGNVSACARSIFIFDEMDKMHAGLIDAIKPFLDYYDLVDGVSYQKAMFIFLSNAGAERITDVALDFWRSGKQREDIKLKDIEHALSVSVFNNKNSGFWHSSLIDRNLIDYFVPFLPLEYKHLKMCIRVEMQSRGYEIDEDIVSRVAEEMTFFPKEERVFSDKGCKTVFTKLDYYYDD
For experiment [9] the target is unchanged. In words: torsin A mutant lysate binding on microarrays – cell lysate, small-molecule microarray, COS7 lysate, 635/667 nm fluorescence, primary screen (AID 1150).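 Note: score pools 667 nm emission and signal to noise measuring lysate protein binding.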 The following applies: COS7 hTOR1A mutant lysate, 635 nm fluorescence, higher = more signal.
Experiment [10] concerns Sonic hedgehog protein (Shh). In words: Sonic hedgehog microarray binding compounds – biochemical, small-molecule microarray, 635/667 nm fluorescence, primary screen (AID 1151).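 Note: Shh protein binding to compounds spotted on small-molecule microarray slides; score combines spot fluorescence intensity with signal-to-noise across triplicate slides.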 The following applies: 635 nm fluorescence, higher = more signal.

As to `O=C(CS)NCCCCCNC(=O)[C@H]1C[C@H]2C(=O)NCC(=O)N2[C@H]1c1ccc(O)cc1`, the composite z-score in [1] is -0.55; in [6], -1.11; in experiment [7], -0.264; in experiment [8] it was -0.518; in [9], 0.113; in experiment [10], 0.0174. For the same compound, the z-score in experiment [2] was -0.173 (inactive); in experiment [3], -0.196 (inactive); in experiment [4], -1.49 (inactive); in experiment [5], -0.684 (inactive).
For `COC(=O)c1c2oc(c1C(=O)OC)C(=O)NC1(CCCCC1)c1cn(nn1)C[C@H](Cc1ccccc1)NC(=O)N[C@H](CO)CC2`, the composite z-score in experiment [1] is -0.151; in [6], 1.05; in experiment [7], -0.05; in experiment [8], -0.299; in experiment [9], 0.113; in experiment [10], 1.32. The z-score in experiment [2] is -0.275 (inactive); in experiment [3] it was -0.926 (inactive); in [4] it was 3.49 (inactive); in experiment [5] it was -0.696 (inactive).
Take `O=c1cccc(-c2ccccc2Cl)o1`: the composite z-score in experiment [1] is -0.196; in [6], 0.423; in [7] it was 0.115; in experiment [8], 0.64; in [9], 0.112; in experiment [10] it was 0.322. Moreover, the z-score in experiment [2] is -0.759 (inactive); in experiment [3], 0.387 (inactive); in [4] it was 0.285 (inactive); in [5], 0.556 (inactive).
`CS(=O)(=O)CCOC(=O)C1=CC(CCCO)=CC(c2ccc(CN3CCCC3)cc2)N(Cc2cccc(OC(F)(F)F)c2)C=C1C(=O)OCCS(C)(=O)=O` (stereo not given): the composite z-score in [1] worked out at 0.531; in experiment [6], 0.812; in [7], 0.259; in experiment [8], 0.907; in [9], 1.33; in experiment [10], 0.798. Besides, the z-score in [2] is -1.42 (inactive); in experiment [3], 4.41 (inactive); in experiment [4] it was 4.56 (inactive); in experiment [5] it was -0.0478 (inactive).
As for `CCOc1cc(C(O)C2C=CC3C(=O)N(c4ccccc4)C(=O)C3N2Nc2ccc(C(C)C)cc2)ccc1O` (stereo not given), the composite z-score was 0.12 in [1]; 0.809 in experiment [6]; -0.0375 in [7]; 0.159 in experiment [8]; 0.57 in experiment [9]; 0.323 in experiment [10]. The z-score is -1.15 (inactive) in experiment [2], -0.941 (inactive) in experiment [3], 1.96 (inactive) in experiment [4] and 0.193 (inactive) in experiment [5].
Consider `[N-]=[N+]=Nc1ccccc1C[C@@]1(C(=O)N2CCCCC2)N=C(c2ccc(OCCCO)cc2)O[C@@H]1c1ccccc1N=[N+]=[N-]`, for which the composite z-score amounted to 0.648 in experiment [1]; 1.33 in experiment [6]; 0.404 in experiment [7]; 0.46 in experiment [8]; 0.585 in [9]; 0.248 in experiment [10]. In addition, the z-score is -5.13 (inactive) in experiment [2], 0.989 (inactive) in experiment [3], 0.801 (inactive) in [4] and -0.929 (inactive) in experiment [5].
Consider `CCOC(=O)C1=CC[C@H]2C(=O)N(c3ccccc3)C(=O)[C@@H]12`, for which the composite z-score in experiment [1] was determined as 0.125; in experiment [6], 0.9; in [7], 0.19; in experiment [8] it was 0.079; in [9], 1.08; in experiment [10], 0.814. Besides, the z-score in experiment [2] is -0.321 (inactive); in [3], 0.96 (inactive); in experiment [4] it was 0.836 (inactive); in experiment [5] it was -0.0473 (inactive).
On to `CCOC(=O)C1=CC[C@@H](c2ccccc2)N(S(=O)(=O)c2ccc(C)cc2)[C@H]1c1ccc(CC)cc1`, for which the composite z-score in experiment [1] is 0.074; in experiment [6], 1.13; in [7], 0.0018; in experiment [8], 0.567; in [9], 0.359; in experiment [10] it was -0.737. Besides, the z-score in experiment [2] is -3.08 (inactive); in experiment [3], 1.17 (inactive); in experiment [4], 0.136 (inactive); in [5], 0.0268 (inactive).
For the compound `C=CCNC(=O)[C@@H]1[C@H]2C(=O)O[C@H](c3ccccc3)[C@H](c3ccccc3)N2[C@H](c2ccc(OCCO)cc2)[C@@]12C(=O)N(C(=O)OCCOC)c1ccc(C#CCC(C(=O)OC)C(=O)OC)cc12`, the composite z-score in experiment [1] is 0.486; in experiment [6] it was 0.386; in experiment [7] it was 0.322; in experiment [8] it was 0.126; in [9] it was 0.681; in experiment [10], 1.09. Also, the z-score in experiment [2] was -2.47 (inactive); in experiment [3], 0.975 (inactive); in experiment [4] it was 0.208 (inactive); in experiment [5], -0.208 (inactive).
Regarding `O=C1NC(=O)C2C1C=CC(C(O)c1ccc(I)cc1)N2Nc1ccc(Cl)cc1Cl` (stereo not given), the composite z-score in experiment [1] was 0.372; in [6] it was 1.34; in experiment [7], 0.337; in [8], 0.0137; in [9], 0.303; in experiment [10] it was -0.366. Besides, the z-score in experiment [2] is -1.58 (inactive); in experiment [3] it was -1.74 (inactive); in [4] it was 1.77 (inactive); in experiment [5] it was -0.299 (inactive).
On to `COC(=O)[C@@]1(Cc2ccc(OC)cc2)[C@H]2c3cc(C(=O)N4CCCC4)n(CCSCCO)c3C[C@H]2CN1C(=O)c1ccccc1`, for which the composite z-score is 0.631 in experiment [1]; 0.532 in experiment [6]; 0.257 in [7]; 0.396 in [8]; 1.45 in experiment [9]; -0.623 in experiment [10]. Further, the z-score in [2] is -0.974 (inactive); in experiment [3], 0.58 (inactive); in [4], 1.34 (inactive); in [5] it was 1.82 (inactive).
For the compound `NC(=O)N1C(=O)C2C(C1=O)C1C=C(CCCO)C2C(C2CC2)N1Cc1cc2c(cc1Br)OCO2` (stereo not given), the composite z-score in [1] was -0.219; in experiment [6], 0.129; in [7] it was -0.157; in [8], 0.0457; in [9] it was 0.28; in [10], 0.195. In addition, the z-score in experiment [2] is -0.387 (inactive); in [3] it was 1.44 (inactive); in experiment [4], 4.37 (inactive); in experiment [5] it was 0.0317 (inactive).
As to `C=CC[C@@]1(C(=O)N2CCCCC2)N=C(c2ccc(OCCCO)cc2)O[C@@H]1c1ccccc1CN=[N+]=[N-]`, the composite z-score in experiment [1] turned out to be 0.381; in [6], 1.77; in [7], 0.233; in experiment [8] it was 0.342; in [9] it was 0.711; in experiment [10], 0.466. The z-score is -4.96 (inactive) in experiment [2], -0.703 (inactive) in experiment [3], 3.77 (inactive) in experiment [4] and 0.51 (inactive) in experiment [5].
As to `COc1cc(CO)cc(I)c1O[C@H]1C=C(C(=O)NCCO)C[C@@H](NC[C@@H]2CCCO2)[C@@H]1O`, the composite z-score in experiment [1] is -0.11; in [6], -0.442; in experiment [7], -0.135; in experiment [8] it was 0.761; in experiment [9], 0.127; in experiment [10], 1.07. The z-score in experiment [2] is 0.102 (inactive); in [3], -0.69 (inactive); in experiment [4] it was 1.77 (inactive); in experiment [5], -0.809 (inactive).
